Screening data: PubChem, several laboratories
EphB4 ephrin blk: EphB4-ephrin-B2 interaction antagonism. P54760. EphB4 LBD / TNYL-RAW-Alexa532 peptide, fluorescence polarization. inhibition, % at 7 µM. hit rate 0.15% among 97,000. AID 720;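 active means inhibition above the screen-wide mean inhibition plus 3 SD, cut at about 15% in these data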;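 further: 0% = DMSO wells and 100% = excess unlabeled TNYL-RAW peptide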
D1 mod: allosterically modulates the human D1 dopamine receptor. hit rate 5.9% among 58,000. HEK293 D1, CRE-luciferase, dopamine EC30 potentiation; actives deviate in either direction. B-score at 10 µM;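 active means luminescence count or its row- and column-corrected plate score outside the 99.7% band of the plate's sample wells, on either side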
DAT uptake mod: modulates human dopamine transporter uptake under cocaine; Q01959; LLC-PK1 hDAT cells, [14C]-dopamine uptake with cocaine IC80; actives deviate in either direction; B-score at 10 µM; hit rate 1.3% among 110,000; AID 449768;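 active means Z score or B-score, a plate-position-corrected score, falls beyond the plate's 99.7% confidence bounds, in either direction; inactive means both scores lie inside the 99.7% bounds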;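 further: scored against the spread of the other compound wells on the same plate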
Target sequence (Q01959 whole entry, looked up): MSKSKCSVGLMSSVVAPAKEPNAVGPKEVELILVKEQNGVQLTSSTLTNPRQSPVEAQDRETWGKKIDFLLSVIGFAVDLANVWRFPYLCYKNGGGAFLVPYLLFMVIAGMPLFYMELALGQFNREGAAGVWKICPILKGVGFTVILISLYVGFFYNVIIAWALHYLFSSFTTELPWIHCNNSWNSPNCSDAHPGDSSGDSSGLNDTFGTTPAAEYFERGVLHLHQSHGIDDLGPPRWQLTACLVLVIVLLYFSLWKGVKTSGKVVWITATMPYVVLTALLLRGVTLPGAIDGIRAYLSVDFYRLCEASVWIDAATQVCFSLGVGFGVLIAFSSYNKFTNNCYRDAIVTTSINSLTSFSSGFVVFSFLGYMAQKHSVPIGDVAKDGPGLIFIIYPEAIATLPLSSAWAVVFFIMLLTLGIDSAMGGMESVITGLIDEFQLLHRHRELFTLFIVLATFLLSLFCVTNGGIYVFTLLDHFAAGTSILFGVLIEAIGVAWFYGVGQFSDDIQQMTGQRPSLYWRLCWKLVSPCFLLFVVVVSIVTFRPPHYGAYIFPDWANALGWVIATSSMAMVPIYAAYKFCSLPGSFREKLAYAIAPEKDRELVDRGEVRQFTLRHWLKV
Starred values were filed as active, the others as inactive. The entries come from a sample that favours hits as a whole.

Results for COc1ccc(/C=N/OCC(=O)N2CC3(C)CC2CC(C)(C)C3)cc1OC (centres undefined) ?
EphB4 ephrin blk: -1; DAT uptake mod: 2.8*

How did O=C(NC1CCCCC1)c1ccc(S(=O)(=O)N2CCOCC2)cc1 do in these assays?
EphB4 ephrin blk: -4; D1 mod: -0.35; DAT uptake mod: -1

What do the screens show for `COc1ccc(C[C@H]2CN3C(=NC[C@@H]3Cc3ccc(O)cc3)N2CCNC(=O)c2ccc(C)c(Br)c2)cc1`?
DAT uptake mod: -2.5*

What do the screens show for `COC(=O)c1nn(-c2ccccc2)c(Cl)c1/C=N/OCc1ccc(C)cc1`?
EphB4 ephrin blk: 0; DAT uptake mod: 1.6*

Results for CC1(C)Cc2c(sc3nc(SCC#N)n(C4CCCCC4)c(=O)c23)CO1 ?
D1 mod: 26*

What do the screens show for `Cc1nn(-c2ccccc2)c(C)c1/C=N\NS(=O)(=O)c1ccc(Cl)cc1`?
EphB4 ephrin blk: -1; DAT uptake mod: -0.016

How did c1ccc2c(N3CCCCC3)nc(N3CCCC3)nc2c1 do in these assays?
EphB4 ephrin blk: 6; D1 mod: -1.3; DAT uptake mod: 0.58

Results for CCC(C(=O)NC1CCCC1)N(Cc1cccs1)C(=O)Cn1nnc(-c2ccc(OC)c(OC)c2)n1 (centres undefined) ?
EphB4 ephrin blk: -6; DAT uptake mod: 0.61

What do the screens show for `CC1(C)N=C(N)NC(Nc2ccccc2)=N1`?
EphB4 ephrin blk: -10; DAT uptake mod: 0.88

How did Cc1c(S(=O)(=O)N2CCOCC2)c(=O)n(C)c(=O)n1C do in these assays?
EphB4 ephrin blk: 4; DAT uptake mod: -0.1

Results for CC(C)(C)n1nnnc1C(c1cc2cc3c(cc2[nH]c1=O)OCCO3)N1CCSCC1 (centres undefined) ?
EphB4 ephrin blk: 4; D1 mod: 1.1; DAT uptake mod: -0.41

What do the screens show for `Cn1c(=O)c2c(nc(SCC(=O)O)n2Cc2cc3c(cc2Cl)OCO3)n(C)c1=O`?
EphB4 ephrin blk: 2; DAT uptake mod: -0.64

How did CN(C)c1nc(N)nc(-c2cccnc2)n1 do in these assays?
D1 mod: 4.6*; DAT uptake mod: -0.018

What do the screens show for `O=C(N/N=C1\CCCc2ccccc21)c1ccccc1[N+](=O)[O-]`?
EphB4 ephrin blk: 1; DAT uptake mod: -0.48

What do the screens show for `c1coc(-c2nc(-c3ccco3)c(-c3ccco3)nc2-c2ccco2)c1`?
EphB4 ephrin blk: 19*; D1 mod: 0.56; DAT uptake mod: 0.79

How did c1cncc(-c2nc(-c3cccs3)cs2)c1 do in these assays?
EphB4 ephrin blk: -7; DAT uptake mod: -0.42

How did Cc1ccc(S(=O)(=O)N2CCOCC2)cc1C(=O)OCC(=O)N1c2ccccc2NC(=O)C1(C)C do in these assays?
EphB4 ephrin blk: -6; DAT uptake mod: 0.16

What do the screens show for `Cc1ccc(N2C(=O)CC(Sc3nc4ccccc4o3)C2=O)cc1Cl` (centres undefined)?
EphB4 ephrin blk: 8; DAT uptake mod: -7.2*

What do the screens show for `CC(C)c1ccc(NC(=O)c2csnn2)cc1`?
EphB4 ephrin blk: 6; D1 mod: -4.5*; DAT uptake mod: 0.64

What do the screens show for `Cc1ccccc1NC(=O)N1CCCC(c2nc(-c3ccc(F)cc3)no2)C1` (centres undefined)?
EphB4 ephrin blk: 8; D1 mod: -0.18; DAT uptake mod: 3*

How did Cc1ccc(Cn2nnc3c(=O)[nH]c(C4CCCN(C(=O)Nc5ccc(F)cc5)C4)nc32)cc1 (centres undefined) do in these assays?
EphB4 ephrin blk: 8; D1 mod: 2.1; DAT uptake mod: 0.38

What do the screens show for `O=C(NC1=NCCS1)C1Cc2ccccc2CN1C(=O)c1ccccc1` (centres undefined)?
EphB4 ephrin blk: 5; D1 mod: 0.13; DAT uptake mod: -1.1

How did CC(=O)OC(C(=O)Nc1ccccc1C)C(OC(C)=O)C(OC(C)=O)C(OC(C)=O)C(=O)Nc1ccccc1C (centres undefined) do in these assays?
EphB4 ephrin blk: 3

Results for CCC(=O)c1cc(-c2nc3ccccc3n2C)n(C)c1 ?
EphB4 ephrin blk: 4; D1 mod: 0.27; DAT uptake mod: 1.2

How did C=CCc1cc(C)cc(C)c1OCCn1cncn1 do in these assays?
EphB4 ephrin blk: 17*; D1 mod: -0.063; DAT uptake mod: -0.33

Results for CCOc1ccc(C(=O)N2CCN(C(=O)c3ccco3)CC2)cc1OCC ?
EphB4 ephrin blk: -2; D1 mod: 1.9; DAT uptake mod: 0.14

Results for CCOC(=O)Cn1nnnc1C(CC)N(Cc1ccccc1)Cc1cc2cc(C)ccc2[nH]c1=O (centres undefined) ?
EphB4 ephrin blk: -7; DAT uptake mod: 0.27

How did Cc1cc2cc(C(c3nnnn3Cc3ccco3)N3CCc4ccccc4C3)c(=O)[nH]c2cc1C (centres undefined) do in these assays?
EphB4 ephrin blk: 2; D1 mod: 0.07; DAT uptake mod: 3.9*

What do the screens show for `CCOC(=O)c1c(NC(C)=O)sc2c(O)cccc12`?
D1 mod: 1.8; DAT uptake mod: -0.12

What do the screens show for `Cc1ccc2c(c1)-c1c(cnn1CC(=O)O)CO2`?
EphB4 ephrin blk: 5; D1 mod: 1.5; DAT uptake mod: 0.6

Results for COc1ccccc1-n1c(=O)[nH]c2c(C(N)=O)nc(-c3cccnc3)nc21 ?
D1 mod: 18*; DAT uptake mod: -1.5

How did COC(=O)c1c(NC(=O)Cc2ccccc2)sc(C)c1C do in these assays?
EphB4 ephrin blk: 3; DAT uptake mod: -0.15

How did CC(=O)n1nc(-c2cccnc2)nc1N do in these assays?
EphB4 ephrin blk: 7; DAT uptake mod: 0.71

How did Cc1cc(N2CCN(c3ccccc3)CC2)nc(-c2ccccc2)n1 do in these assays?
EphB4 ephrin blk: 5; D1 mod: 0.37; DAT uptake mod: -0.63

How did COc1ccc(CCNC(=O)C2CCN(C(=O)N(C)C)CC2)cc1OC do in these assays?
EphB4 ephrin blk: 7; D1 mod: 1.5; DAT uptake mod: -0.27

What do the screens show for `CC(C)C[C@H](NC(=O)c1nc[nH]c1C(=O)N1CCc2ccccc2C1)C(=O)OC(C)(C)C`?
DAT uptake mod: 1.2

What do the screens show for `CC(C)Sc1nc2c(c(=O)[nH]c(=O)n2C)n1Cc1ccc(Cl)cc1`?
EphB4 ephrin blk: -1; D1 mod: 23*; DAT uptake mod: -0.87

How did CCOc1c2ccc(C(=O)NCc3ccc(C)cc3)cc2nn1CC do in these assays?
EphB4 ephrin blk: -4; DAT uptake mod: 3.2*

What do the screens show for `COc1ccc(OC)c(C2C(C(C)=O)=C(O)C(=O)N2CCN2CCOCC2)c1` (centres undefined)?
EphB4 ephrin blk: 3; D1 mod: 0.28; DAT uptake mod: 0.57

What do the screens show for `COc1ccc(CCNC(=O)CCn2cccc2)cc1OC`?
EphB4 ephrin blk: -4; D1 mod: 0.4; DAT uptake mod: -0.12

Results for COc1ccc2c(c1)c(CC(=O)O)c(C)n2C(=O)c1ccc(Cl)cc1 ?
D1 mod: 0.24; DAT uptake mod: 4.1*

Results for COc1cc(OC)cc(C(C(=O)NCc2ccccc2)N(Cc2ccco2)C(=O)c2ccno2)c1 (centres undefined) ?
EphB4 ephrin blk: 0; DAT uptake mod: -0.92

Results for Cc1sc(NC(=O)C2CC=CCC2C(=O)O)c(C(=O)OC(C)C)c1C (centres undefined) ?
EphB4 ephrin blk: -1; DAT uptake mod: -0.39

What do the screens show for `Cc1nnc(N2CCN(c3ccccc3)CC2)c2nn(-c3ccccc3F)c(C)c12`?
EphB4 ephrin blk: -5

Results for O=C(CSc1nnc(-c2ccco2)n1Cc1ccccc1)c1ccccc1 ?
EphB4 ephrin blk: 1; D1 mod: 0.76; DAT uptake mod: 3.4*
